Screening results as filed in PubChem.
Most compounds without a hit are left out; they make up all but 3.3% or so of the library.
HCV inh – qHTS Assay for Inhibitors of Hepatitis C Virus (HCV); 340,000 compounds, 3.4% hits; AID 651820, 2012; Huh7.5.1 HCVcc-Cre infection, luciferase reporter, 44 h; Potency, µM (highest dose often 41.8 µM), for inactives: at the highest dose activity change, negative = inhibition, hits mostly inhibitors; active means well fitted inhibition curve with a large enough effect; inconclusive means small, poorly fitted or top-dose-only effect, or another doubt; inactive means no such curve, though single readings can be large or run the other way
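After 44 h co-culture of compound, cells and HCVcc-Cre (~0.5 moi), substrate is added for 15 min at room temperature and luciferase measured over 15 sec. Cells were seeded at 1,000/well and pre-cultured 4 h.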
Vaccinia Venus – qHTS for Stage-Specific Inhibitors of Vaccinia Orthopoxvirus: Venus Reporter Primary qHTS | 330,000 compounds, 0.46% hits | Potency, µM (top dose mostly 36.5 µM), inactives show at the top dose activity change, negative = inhibition, usual class: inhibitors | AID 720580, 2013 | Vaccinia virus Venus reporter expression, fluorescence; calls by dose curve; tested in A549 cells; further: nearly all actives have a fitted effect of over 30% in size
VACV mCherry inh – qHTS for Stage-Specific Inhibitors of Vaccinia Orthopoxvirus: mCherry Reporter Primary qHTS. Vaccinia virus mCherry reporter infection, fluorescence. Potency, µM (highest dose often 36.5 µM), for inactives: top-dose activity change, negative = inhibition, usual class: inhibitors. 310,000 compounds, 0.63% hits. AID 720579, 2013; calls by dose curve; tested in A549 cells; further: nearly all actives have a fitted effect of over 35% in size
The depositor's hits bear a star; i = inactive; ? = inconclusive; · = not tested or not shown; [ ] = remark or other dose. On the % scale 0 is the no-effect control and ±100 the full control effect; potency means the concentration at half of the fitted maximal effect.

SMILES | HCV inh | Vaccinia Venus | VACV mCherry inh
C=CCN1C=C/C(=C\C=C(C#N)C#N)c2ccccc21 | 10µM* | i | i
O=C1C(NS(=O)(=O)c2cccs2)=C(N2CCOCC2)C(=O)c2ccccc21 | -0.9% | -1.7% | ?
CC1CCCCC12NC(=O)N(CC(=O)N1CCN(S(=O)(=O)/C=C/c3ccccc3)CC1)C2=O (stereo not drawn) | 9.8% | · | ·
COc1ccc(CN(Cc2ccccc2)C(=O)c2ccncc2)cc1COc1ccc(NC(C)=O)cc1 | · | -14.1% | i
COC(=O)[C@]1(Cc2ccccc2)N[C@H](c2ccc(-c3ccc4c(c3)OCO4)cc2)[C@@H]2C(=O)N(C)C(=O)[C@@H]21 | -2.0% | -21.6% | -14.2%
COc1ccc(NC(=O)Nc2ccccc2OC)cc1 | -12.3% | -6.3% | -0.3%
CCC(=O)NC(c1ccccc1Cl)c1c(O)ccc2ccccc12 (stereo not drawn) | -0.8% | -16.1% | -2.3%
CN(c1ccccc1)S(=O)(=O)c1cccc(NC(=O)COc2cccc([N+](=O)[O-])c2)c1 | ? | -5.9% | -14.5%
COc1ccc(-c2nn(-c3ccccc3)cc2CO)cc1 | ? | -15.3% | ·
CC(=O)c1ccc(S(=O)(=O)N(C)C(C)CCc2ccco2)cc1 (stereo not drawn) | 3.8% | · | ·
N#CC(C#N)=C1C=CC=CN1/C(=C\c1ccco1)C(=O)c1ccc(Cl)cc1 | ? | 28.2µM* | ?
COc1ccc(OC)c(/C=C/C(=O)N2CCCc3ccccc32)c1 | 10µM* | -12.4% | i
O=C(O)c1cccc(S(=O)(=O)Nc2ccc([N+](=O)[O-])cc2O)c1 | 18.4% | · | ·
CCCCCCSc1ccc([C@H]2N[C@@](CC(C)C)(C(=O)OC)[C@H]3C(=O)N(C)C(=O)[C@@H]23)cc1OC | 7.94µM* | ? | -9.1%
COc1ccccc1C1CN(CCNC(=O)c2cnsn2)Cc2ccccc2O1 (stereo not drawn) | · | -5.4% | -20.7%
CC(=O)O[C@H]1CCC2C3CCC4=CC(=O)CCC4=C3C=C[C@@]21C (stereo partly drawn) | 11.0% | -10.9% | -0.7%
CCc1nn(CC(=O)NCCCN(CC)Cc2ccccc2)c(=O)c2cc3sccc3n12 | -10.4% | -18.2% | -22.8%
Cc1cc(-c2ccc(Br)s2)nc(-n2cccc2)n1 | 11.2µM* | 1.0% | -0.2%
Cc1nc(SCC(=O)O)c2oc3ccccc3c2n1 | 8.5% | · | ·
CCOc1cc(C(=O)N(Cc2nc(-c3ccc(C)cc3)no2)C(C)C)cc(OCC)c1OCC | · | -9.1% | -15.9%
Cc1ccc(S(=O)(=O)n2cnc3cc([N+](=O)[O-])ccc32)cc1C | -16.6% | -12.8% | -15.5%
Cc1ccccc1OCc1nnc(SCC(=O)Nc2ccc3nc(SCC(=O)Nc4ccccc4)sc3c2)n1C | 1.12µM* | -9.8% | -5.6%
COCCN(CCOC)Cc1cc(=O)oc2cc(C)c(C)cc12 | · | -2.8% | 41.0%
CC(=O)c1cccc(-n2nnnc2SCC(=O)Nc2cc(C)on2)c1 | ? | -5.7% | -4.4%
CC(Oc1ccc2c(-c3ccccc3)cc(=O)oc2c1)C(=O)NCc1ccccn1 (stereo not drawn) | 25.1µM* | -3.1% | -8.5%
SMILES | HCV inh | Vaccinia Venus | VACV mCherry inh
O=C(Nc1cccc(NC(=O)c2ccc(-c3ccc(Br)cc3)o2)c1)c1ccccc1 | -14.0% | -26.4% | ·
COc1ccc(CC(=O)NNS(=O)(=O)c2ccc(F)cc2)cc1 | -9.5% | 2.7% | -2.0%
CCOC(=O)c1ccc(S(=O)(=O)N2CCN(c3nc(-c4ccccc4)nc4ccccc34)CC2)cc1 | · | -15.3% | -7.3%
CCOC(=O)c1oc2cc(O)c(CC)cc2c(=O)c1-c1ccc2c(c1)OCCO2 | ? | -9.4% | i
C=CC(=O)Nc1cccc(Oc2ccnc3[nH]ccc23)c1 | 33.6%[8.37 µM] | 5.62µM* | ?
CC(C)C(C(=O)NCc1ccccc1)N(C)Cc1ccc(Cl)c(Cl)c1 (stereo not drawn) | · | -6.9% | ?
CCc1ccc(CN2CCC(C(=O)Nc3cccc(-c4nnc(C)s4)c3)CC2)o1 | -17.5% | -24.7% | -1.5%
COc1ccc(NC(=O)c2ccc(NCCCN3CCOCC3)c([N+](=O)[O-])c2)cc1 | 12.6µM* | -27.3% | -3.5%
COC(=O)C1CN(C(=O)COc2ccc(Cl)c(C)c2)c2ccccc2O1 (stereo not drawn) | 20.6% | -16.6% | -0.9%
Cc1oc2c(c1C(=O)NCc1cccnc1)C(=O)c1ccccc1C2=O | 1.58µM* | 0.562µM* | ?
COc1ccccc1NC(=O)CSC1=Nc2ccccc2N=C(c2ccc(F)cc2)C1 | · | 2.7% | 8.0%
COc1cc(Nc2nc3c(S(=O)(=O)c4cccc(Cl)c4)nnn3c3ccsc23)cc(OC)c1 | · | -11.1%[7.34 µM] | -21.0%[7.34 µM]
O=[N+]([O-])c1ccc(C=NN2CCNC2=S)o1 | · | -7.8% | -4.5%
CCOCCCN(C)C1CCN(C(=O)c2oc3ccccc3c2NC(=O)c2cccc([N+](=O)[O-])c2)CC1 | 14.1µM* | -2.4% | ?
CCCc1cc(C(=O)Nc2ccccc2C(=O)OC)no1 | 10µM* | -2.8% | i
O=C(COc1ccc(S(=O)(=O)N2CCOCC2)cc1)NCCCn1ccnc1 | 9.9% | -3.8% | -16.8%
COc1ccc(CCCc2nnc(SCC(=O)Nc3ccc(C)cc3C)o2)cc1 | · | -4.5% | -11.5%
CCOc1ccccc1NC(=O)c1ccccc1-c1nc(-c2ccccc2OC)no1 | 11.2µM* | -17.8% | ·
COC(=O)C1C(O)CC[C@H]2CN3CCc4c([nH]c5ccccc45)C3C[C@H]12 (stereo partly drawn) | · | -1.6% | -13.0%
COc1ccc(Cl)cc1C(Nc1cccnc1)c1ccc2cccnc2c1O (stereo not drawn) | 8.91µM* | ? | 3.55µM*
COC(=O)c1c(C)oc2ccc(N(C(=O)Oc3ccccc3)S(=O)(=O)c3ccc(C(C)(C)C)cc3)cc12 | · | -25.9% | ?
COc1ccc(/C=C/C(=O)c2ccccc2)cc1Cn1nnc2ccccc21 | 3.55µM* | -10.5% | -27.8%
COc1ccc(F)c(CN2CCC3(CCC(CNC(=O)c4cc(C)nn4C)O3)CC2)c1 (stereo not drawn) | · | -10.3% | -16.4%
CCCCCCNC(=O)O[C@H]1Cn2c(=O)n(CCCCCC)c(=O)n2[C@@H]2CN(S(=O)(=O)c3ccc(C)cc3)C[C@]12O | · | 15.8µM* | ?
COc1ccc(-n2c(=S)[nH]c3cc(C(=O)Nc4ccc(C)c(F)c4)ccc3c2=O)c(OC)c1 | 11.2µM* | ? | i
SMILES | HCV inh | Vaccinia Venus | VACV mCherry inh
COc1ccc(CN(C)C[C@@H]2OCCCC[C@H](C)Oc3ccc(NC(=O)Cc4ccccc4)cc3C(=O)N([C@@H](C)CO)C[C@@H]2C)cc1 | · | -14.3% | -14.6%
CCCOc1ccc(CSC(=N)N)cc1C(=O)OC | -23.7% | -19.6% | -3.1%
Cc1ccc(C)c(Nc2nnc(-c3ccc(C)c(S(=O)(=O)NCC4CCCO4)c3)c3ccccc23)c1 (stereo not drawn) | · | -13.8% | -12.3%
CCN1CCSc2ccc(C(=O)NC(C)c3ccccc3)cc21 (stereo not drawn) | · | -2.2% | i
COc1ccc(Oc2c(C(F)(F)F)oc3c(CN4CCCC(C)C4)c(O)ccc3c2=O)cc1 (stereo not drawn) | · | -9.7% | -0.4%
COc1ccc([N+](=O)[O-])cc1NC(=O)CC(c1ccccc1)c1ccccc1 | -28.5% | -4.5% | i
C=CCn1c(COc2ccccc2F)nnc1SCC(=O)NC(=O)NCc1ccco1 | 14.2% | -7.7% | 0.5%
COc1ccc(CN([C@H](CO)CC(C)C)S(=O)(=O)N(Cc2ccccc2)[C@H](CO)CC(C)C)cc1 | ? | 12.6µM* | ?
Cc1nc(N2CCN(S(=O)(=O)c3ccccc3C#N)CC2)c2c(-c3ccccc3)csc2n1 | 8.91µM* | · | ·
